Sampled rows, rich in hits. Any-hit rate of the full collection: about 2.1%.
aSyn yeast inh – qHTS of alpha-syn Inhibitors; Yeast expressing alpha-synuclein, growth rescue, BacTiter-Glo, 24 h; Potency, µM (series often up to 46.1 µM), for inactives: at the highest dose growth rescue (activation), hits mostly activators; 370,000 tested, 0.14% active; AID 652106, 2013; also: % of control where 0% means no effect; nearly all actives have a fitted effect of over 65% in size
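Screening used galactose-induced yeast with toxic alpha-synuclein levels, exposed to compound for 24 hr at 30 deg C. Cell growth, read with BacTiter-Glo luminescence, gave the measured signal.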
FUS yeast rescue – qHTS for Suppressors of FUS Proteinopathy: Primary screen using FUS-linked yeast assay | S. cerevisiae FUS-expressing, growth rescue, OD600, 24 h | Potency, µM (doses to about 76.6 µM), usual class: activators | 390,000 tested, 0.24% active | AID 1347120, 2019;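 also: plate controls were DMSO vehicle for no effect and reference control for full effect; nearly all actives have a fitted effect of over 55% in size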
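Steps: raffinose overnight preculture; dilution to OD 0.005 in 2% galactose minimal medium; compound addition (concentration series); 24hr at 30C, 99% humidity; absorbance read at 600 nm.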
TDP-43 yeast inh – qHTS of TDP-43 Inhibitors; TDP-43 expressing yeast growth rescue, BacTiter-Glo, 24 h; Potency, µM (highest dose often 46.1 µM), without a hit: at the top dose growth rescue (activation), usual class: activators; 410,000 tested, 1.8% active; also: % of control where 0% means no effect; nearly all actives have a fitted effect of over 50% in size
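Cell-based yeast growth screen: TDP-43 expression induced in galactose, inoculum OD600=0.02 after raffinose pregrowth to mid-log. Read-out BacTiter-Glo luminescence at 24 hr, 30 deg C; inhibition of toxicity seen as signal increase.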
Abeta yeast res – qHTS for compounds that reverse cellular toxicity of Amyloid beta (A-beta) peptide in yeast: Primary Screen. yeast expressing A-beta42, growth rescue, OD600, 48 h; response scale: 0% DMSO, 100% iron-clioquinol control. Potency, µM (top dose mostly 46.1 µM), actives largely listed as activators. 410,000 tested, 0.063% active. AID 1347071, 2019; also: nearly all actives have a fitted effect of over 55% in size
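Growth rescue measured by 600 nm absorbance after 48 h yeast culture at 30 C with compound. Values normalized between DMSO and an equimolar ferric chloride plus clioquinol control.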
Numbers without * were called inactive; i = inactive; u = inconclusive; x = no result given; ! = a repeat was not active; [ ] = another dose, or the depositor's remark. Calls follow the shape of the dose curve; as a rule, active = well fitted curve in the direction sought with a large enough effect; inconclusive = small, poorly fitted or top-dose-only effect, or another doubt; inactive = no such curve, though single readings can be large; an effect the other way counts as inactive or inconclusive. Potency is read from the fitted curve at half-maximal effect.

SMILES	aSyn yeast inh	FUS yeast rescue	TDP-43 yeast inh	Abeta yeast res
CCCN1C(=O)/C(=C/c2ccc(OCC(=O)OCC)cc2)NC1=S	0%	22µM*	-10%	i
O=C(CCCC(=O)OCC(Cl)=C(Cl)Cl)Nc1cccc(F)c1	6%	i	14µM*	i
COc1ccccc1C(=O)Nc1ccc(Br)cc1C	4%	i	18µM*	i
Cc1nc(Nc2ccccc2)sc1C(=O)c1ccc(F)cc1	0%	i	22µM*	i
Cc1ccc(C(=O)O/N=C(\c2ccccc2)c2ccncc2)cc1	0%	i	16%[9.22 µM]	i
CCCC[C@H]1C2CC(OC(=O)Nc3cccc(C(F)(F)F)c3)C(C2)[C@H]2CCCCN21 (some centres not stated)	x	i	x	x
Cc1ccc(-n2nc(C)c3c(C)cc(=O)n(CC(=O)Nc4cc(Cl)ccc4C)c32)cc1	x	i	-27%	i
C/C(N)=C(/C#N)C(=O)CSc1nc2ccccc2c(=O)n1Cc1ccc(F)cc1	13%	i	10µM*	13µM*
O=C(N/N=C/c1cc(Cl)ccc1O)c1ccc(Br)cc1	15%	u	-12%	i
CC(=O)C1=CCC(c2ccc(Cl)cc2)N(S(=O)(=O)c2ccc(C)cc2)C1 (configuration not stated)	u	u	35µM*!	i
Cc1ccc(Cl)cc1N1CCN(C(=O)c2ccc3c(c2)CCN3S(=O)(=O)c2ccccc2)CC1	x	i	0%	i
Cc1c(C(=O)Nc2cccc(C#N)c2)sc2nc3n(c(=O)c12)CCCCC3	x	i	29%	i
Cc1c(C(=O)NCc2ccccc2Cl)sc2nc3n(c(=O)c12)CCC3	x	i	18µM*	i
Cn1c(=O)c2c(SCC(=O)N3CCCc4ccccc43)nc(CC(C)(C)C)nc2n(C)c1=O	0%	i	21%	i
CC(=O)c1cccc(NC(=O)N2CCCc3ccccc32)c1	10%	i	u	i
O=C1CC(Sc2ccc(Cl)cc2)C(=O)N1c1ccc2c(c1)OCCO2 (configuration not stated)	26%	i	11µM*	i
Cc1c(CN(C)C(=O)c2cc(-c3ccccc3)nc3ccc(Br)cc23)cnn1C	x	i	0%	i
O=C(OCC(=O)N1CCc2ccccc21)c1c2c(nc3ccccc13)CCCCC2	-20%	x	22µM*	i
CCCC(=O)Oc1c(Sc2ccc(C)cc2)c(C)nn1-c1ccccc1	x	i	11µM*	i
O=C(CN1C(=O)COc2ccc(S(=O)(=O)NC3CCCC3)cc21)Nc1ccc(F)c(Cl)c1	x	20µM*	-4%	i
CSc1cc(-c2ccncc2)nc(-c2ccc(Cl)cc2)c1	11%	i	11µM*	i
Cc1ccc(CSc2ccc3nnc(-c4cccnc4)n3n2)cc1	-1%	i	7%	i
CCOc1ccc(NS(=O)(=O)c2ccc(C(=O)N(C)Cc3cccc(OC)c3OC)cc2)cc1	0%	22µM*	-13%	i
CCOC(=O)c1cnc(SC2CC(=O)N(c3ccccc3)C2=O)nc1N (configuration not stated)	-4%	i	-10%	i
O=Cc1c(Sc2ccccn2)nc2ccccn2c1=O	0%	i	-14%	i
SMILES	aSyn yeast inh	FUS yeast rescue	TDP-43 yeast inh	Abeta yeast res
COc1cc(CNC(=O)c2cnc3c(-c4cccc(C)c4)c(C)nn3c2C)cc(OC)c1OC	x	i	20%	i
O=C(CCNS(=O)(=O)c1ccc2c(c1)CCN2C(=O)C1CC1)N1CCN(c2cccc(C(F)(F)F)c2)CC1	2%	u	16%	i
CC(C)Cn1c(=O)c2sccc2n2c(CCCC(=O)NCC(C)c3ccccc3)nnc12 (configuration not stated)	x	i	15%	i
Cc1cc(-c2csc(Nc3ccccn3)n2)ccc1F	-25%	i	4µM*	u
COc1cc(F)ccc1-c1csc(C(O)c2ccccc2)n1 (configuration not stated)	21%	u	35µM*	i
COc1ccc(C(C)NC(=S)NCc2ccc(F)cc2)cc1OC (configuration not stated)	-7%	i	2%	i
Cc1ccc(S(=O)(=O)N2CCN(C(=O)COC(=O)CCOc3cc(C)ccc3C)CC2)c(C)c1	10%	x	1%	u
CS(=O)(=O)N1CCN(c2nc(-c3cccs3)nc3ccccc23)CC1	1%	x	x	x
Cc1cccc(NC(=O)CN2CCSc3ccccc32)c1	1%	i	8%	i
CC(=O)N1CCN(C(=O)CN2C(=O)CC(C)(C)S(=O)(=O)c3ccccc32)CC1	x	i	x	x
O=C(NC1=NCCS1)c1cc(-c2cccc(Br)c2)nc2ccccc12	-24%	x	22µM*	i
O=C(Nc1cccc(C(F)(F)F)c1)c1cccc2c(-c3cccnc3)coc12	-1%	i	16µM*	i
CCc1ccccc1NNC(=O)c1sccc1Cl	9%	x	x	x
CCc1c(C)nc2ncnn2c1NC1CCCc2ccccc21 (configuration not stated)	8%	i	22%	13µM*
CC(C(=O)Nc1ccccc1C(F)(F)F)n1nc(-c2ccccc2)c2c(c1=O)CCCC2 (configuration not stated)	x	i	35µM*	i
O=C1Nc2ccc(Br)cc2/C1=C/C1CC=CCC1 (configuration not stated)	-77%	i	20µM*	i
COc1cccc(C(O)c2nc(-c3cccc(C(F)(F)F)c3)cs2)c1 (configuration not stated)	3%	i	22µM*	i
COCc1cccc(-c2csc(C(C)(O)c3ccccc3)n2)c1 (configuration not stated)	-4%	i	35µM*	i
CC(=O)c1ccc(N2CCN(C(=O)c3ccc4ccccc4n3)CC2)cc1	0%	i	9%	i
N#Cc1cccc(S(=O)(=O)N2CCN(c3nc(-c4cccs4)nc4ccccc34)CC2)c1	6%	x	x	x
O=C(Cc1ccccc1)NC(=S)Nc1ccc(OC(F)F)cc1	-7%	i	25%	11µM*
COC(=O)c1ccc(OC(=O)c2cccnc2)cc1	10%	i	-18%	i
O=[N+]([O-])c1cc(C(F)(F)F)ccc1NCCc1c[nH]c2ccc(O)cc12	17%	i	6%	i
Cc1onc(C(=O)NN)c1-c1csc(COc2ccc(Cl)cc2)n1	11%	i	11µM*	i
Cc1ccc(Cn2c(-c3ccccc3)nc3ccccc32)cc1	x	i	25µM*	i
SMILES	aSyn yeast inh	FUS yeast rescue	TDP-43 yeast inh	Abeta yeast res
CCCc1nnc(NC(=O)c2nc(S(=O)(=O)Cc3ccc(C)cc3)ncc2Cl)s1	17%	i	11µM*	i
O=C(CSc1nnc(-c2ccc(F)cc2)o1)N1CCCc2ccccc21	x	i	20µM*	i
CSc1ccc(Cn2c(C)c(C(=O)NCc3ccc(Cl)c(Cl)c3)sc2=O)cc1	1%	u	12%	u
O=C(C1COc2ccccc2O1)N1CCN(S(=O)(=O)c2cc(F)ccc2F)CC1 (configuration not stated)	-2%[1.84 µM]	i	28µM*	i
Cc1cccc(C(=O)N2CCN=C2SCc2ccc([N+](=O)[O-])cc2)c1	4%	i	10µM*	i
COc1ccc(-c2c3c(=O)n(C)c(=O)n(C)c3c3c(-c4cccc(C)c4)nc4ccccc4n23)cc1	x	i	16µM*	i
COc1ccc([C@H]2CC(=O)C=C(c3ccc(Cl)c(C(F)(F)F)c3)C2)cc1OC	0%	u	16µM*	i
CCOC(=O)c1cc2c(=O)n3ccccc3nc2n(CC2CCCO2)c1=NC(=O)c1ccc(OC)cc1OC (configuration not stated)	x	i	20%	i
C#CCOCCOCCOCCNc1nc(N2CCN(C(=O)CCCCCCCCCCNC(=O)[C@H]([C@@H](C)CC)n3cc(CCCCN=C(N)N)nn3)CC2)nc(N2CCN(C(=O)CCCCCCCCCCNC(=O)[C@@H]([C@H](C)O)n3cc(C)nn3)CC2)n1	-61%	u	1%	i

Bioassay records (PubChem BioAssay)
